This note sets out measurements from PubChem BioAssay (NCATS).

Results filed as inconclusive are left out. The source made the active and inactive calls. Unless noted, calls come from the whole dose curve; as a rule, active = well fitted curve in the direction sought with a large enough effect; inconclusive = small, poorly fitted or top-dose-only effect, or another doubt; inactive = no such curve, though single readings can be large; an effect the other way counts as inactive or inconclusive.

Assay [1] can be described thus: Cell Viability - LYMP2-014 (AID 983).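 Note: cells exposed to compound for 24 h at 37 °C; plate controls were DMSO only for no effect and 92 µM tetraoctylammonium bromide for full effect; nearly all actives have a fitted effect of over 50% in size.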 The settings on record: LYMP2-014 lymphoblastoid cells, viability qHTS; series mostly up to 92.2 µM. The gist of the method:
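Decrease in intracellular ATP after 24 hr treatment at 37 C, measured by luciferase luminescence, indicated cytotoxicity. Concentration-response data were fitted with the standard Hill equation to give AC50.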

The nature of assay [2]: Cell Viability - LYMP2-018 (AID 985).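 Note: compound exposure lasted 24 hr at 37 °C; plate controls were DMSO only for no effect and tetraoctylammonium bromide at 92 µM for full effect; nearly all actives have a fitted effect of over 50% in size.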 The settings on record: LYMP2-018 lymphoblastoid cells, viability (qHTS); series mostly up to 92.2 µM. The gist of the method: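 Acute cytotoxicity is scored as a concentration-dependent drop in intracellular ATP after 24 hr exposure of the lymphoblastoid line in complete culture medium, measured by luciferase luminescence. Potency is expressed as AC50 from Hill modelling.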

The nature of assay [3]: Cell Viability - LYMP2-024 (AID 988).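 Note: plate controls were DMSO only for no effect and 92 µM tetraoctylammonium bromide for full effect; nearly all actives have a fitted effect of over 60% in size.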 The settings on record: LYMP2-024 lymphoblastoid cell viability; series mostly up to 92.2 µM. The gist of the method: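 Acute toxicity is measured as concentration-dependent loss of intracellular ATP in a human lymphoblastoid line treated 24 hours at 37 C. Luciferase luminescence quantifies ATP; AC50 values come from standard Hill-equation modelling.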

Assay [4] can be described thus: Cell Viability - LYMP2-026 (AID 989).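 Note: cells exposed to compound for 24 h at 37 °C; % is set by controls: 0 for no effect and ±100 for the full control effect; nearly all actives have a fitted effect of over 50% in size.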 The settings on record: LYMP2-026 lymphoblastoid cell viability, qHTS; series mostly up to 92.2 µM. The gist of the method: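 Concentration-dependent loss of intracellular ATP in human lymphoblastoid cells after 24 hr at 37 C, quantified by luciferase luminescence. AC50 derived from standard Hill equation.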
Assay [5] is described as follows: Cell Viability - LYMP1-002 - Assay at 24 hr (AID 993). Note: % is set by controls: 0 for no effect and ±100 for the full control effect. The settings on record: LYMP1-002 lymphoblastoid cells viability; series mostly up to 92.2 µM. The gist of the method: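 qHTS, LYMP1-002 lymphoblastoid, 24 h cpd, 37 C, CellTiter-Glo ATP luminescence; AC50 via Hill eq.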
A short description of assay [6]: Cell Viability - LYMP1-002 - Assay at 40 hr (AID 994).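 Note: 0% = DMSO only and full inhibition = 92 µM tetraoctylammonium bromide; nearly all actives have a fitted effect of over 60% in size.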 The settings on record: LYMP1-002 lymphoblastoid cell viability; series mostly up to 92.2 µM. The gist of the method:
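Viability in the human lymphoblastoid line was measured as intracellular ATP via CellTiter-Glo after 40 hr compound exposure. Tetraoctylammonium bromide served as positive control.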

Assay [7] addresses Bile acid receptor (Homo sapiens) (UniProt Q96RI1). The assay can be described thus: qHTS assay for small molecule agonists of farnesoid X receptor signaling (AID 588527; calls by dose curve;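 note: 0% = vehicle basal and 100% = reference agonist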). The settings on record: HEK293T FXR-UAS-bla, beta-lactamase ratio, 16 h; activation: stronger effect = higher value. The gist of the method:
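FXR-UAS-bla HEK293T, 10% dialyzed FBS; cpds up to 92 uM titration, 16 h 37 C; CCF4 dye 2 h RT; fluorescence. Normalized to chenodeoxycholic acid 100 uM (100%) and DMSO (0%); Hill fit gives EC50, efficacy.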

Assay [8] has as its target Glucocorticoid receptor (Homo sapiens) (UniProt P04150). The assay can be described thus: qHTS assay for small molecule antagonists of glucocorticoid receptor signaling (AID 588533; active = well fitted inhibition curve with a large enough effect in the signal ratio, with a control signal flat, not every such curve was filed as active; the % refers to the signal ratio;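 note: cells stimulated with 2 nM dexamethasone as agonist; % is set by controls: 0 for no effect and ±100 for the full control effect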). The settings on record: HeLa MMTV-bla, GRE beta-lactamase ratio, antagonist mode, 18 h; series mostly up to 76.8 µM. The gist of the method: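 Antagonist-mode qHTS: compound titrations added to GRE-bla HeLa cells, then dexamethasone 2 nM final; 18 h, 37 C. CCF4 FRET fluorescence normalized to dexamethasone and DMSO; IC50 from Hill fit.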

In assay [9] the target is Peroxisome proliferator-activated receptor gamma (Homo sapiens) (UniProt P37231). The assay can be described thus: qHTS assay for small molecule antagonists of peroxisome proliferator-activated receptor gamma signaling (AID 588537; active = well fitted inhibition curve with a large enough effect in the signal ratio, with a control signal flat, not every such curve was filed as active; the % refers to the signal ratio;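 note: reporter cells co-stimulated with 50 nM rosiglitazone agonist during compound treatment; % of control where 0% means no effect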). The settings on record: HEK293 PPARg-UAS-bla, beta-lactamase ratio, antagonist mode; series mostly up to 76.8 µM. The gist of the method:
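PPAR-gamma-UAS-bla HEK293 cells (3000/well, 1% charcoal/dextran-stripped FBS) were preincubated 6-6.5 h at 37 C, given titrated compounds, then stimulated with 50 nM rosiglitazone for 16 h. Beta-lactamase activity was read with CCF4 dye; IC50 came from Hill fits.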

Assay [10] is described as follows: qHTS assay for small molecule agonists of retinoid X receptor alpha signaling (AID 588544; calls by dose curve;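 for activation: 0% = DMSO basal wells and 100% = reference agonist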). The settings on record: HEK293T RXRa-UAS-bla, beta-lactamase reporter, 18 h; 530 nm emission.
For assay [11], the target named is Retinoic acid receptor RXR-alpha (Homo sapiens) (UniProt P19793). The assay is described as above. The settings on record: HEK293T RXRa-UAS-bla, beta-lactamase reporter, 18 h; series mostly up to 76.7 µM.
A short description of assay [12]: qHTS assay for small molecule antagonists of retinoid X receptor alpha signaling (AID 588546; active = well fitted inhibition curve with a large enough effect in the signal ratio, with a control signal flat, not every such curve was filed as active; the % refers to the signal ratio;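 note: cells stimulated with 9-cis-retinoic acid as agonist; % is set by controls: 0 for no effect and ±100 for the full control effect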). The settings on record: HEK293T RXRa-UAS-bla, beta-lactamase ratio, antagonist mode; measured here: W530 green channel, cytotoxicity proxy. The gist of the method:
(§1)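 Beta-lactamase reporter inhibition, read as CCF4 fluorescence ratio (ex 405, em 460/530 nm) after 2 h at RT. HEK293T UAS-bla cells, 2500/well, were stimulated with 9-cis-RA at 500 or 100 nM final alongside test compound for 18 h at 37 C.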

For assay [13], the target named is Retinoic acid receptor RXR-alpha (Homo sapiens) (UniProt P19793). The description is as above. The settings on record: HEK293T RXRa-UAS-bla, beta-lactamase ratio, antagonist mode. The gist of the method:
as §1

The nature of assay [14]: qHTS assay for small molecule agonists of the antioxidant response element (ARE) signaling pathway (AID 651741; active = well fitted activation curve with a large enough effect in the signal ratio; the % refers to the signal ratio; note: potency is the fitted concentration of half-maximal effect). The settings on record: HepG2 ARE-bla reporter, beta-lactamase FRET ratio, 16 h; series mostly up to 96 µM. The gist of the method:
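ARE-bla HepG2 cells (beta-lactamase reporter under ARE control) were plated at 2,000 cells/well, preincubated 5 h at 37 C/5% CO2, then treated with DMSO-dissolved compounds for 16 h at 37 C; LiveBLAzer B/G FRET substrate added, fluorescence read after 2 h at room temperature.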

Assay [15] is described as follows: qHTS profiling for inhibitors of Plasmodium falciparum (3D7) proliferation (AID 743322).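 Note: infected erythrocytes exposed to compound for 72 h before lysis; 100% = DMSO vehicle wells and 0% = 0.29 µM artemisinin.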 The settings on record: P. falciparum 3D7 proliferation; at 28.7 µM (top of the series). The gist of the method: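 Erythrocytes infected with P. falciparum (0.3% parasitemia, 2.5% hematocrit) incubated with compounds 72 h at 37 C, 5% CO2. Lysis with saponin/Triton buffer containing SYBR Green I, overnight at room temperature in the dark; DNA fluorescence (485/535 nm) normalised to 0.29 uM artemisinin and DMSO.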

A short description of assay [16]: qHTS profiling for inhibitors of Plasmodium falciparum (DD2) proliferation (AID 743323; call rule not given here). The settings on record: lower = more inhibition; at 28.7 µM (top of the series). The gist of the method:
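SYBR Green fluorescence (ex 485, em 535 nm) of lysed cultures gives parasite DNA content; wells normalized to artemisinin (0.29 uM) and DMSO controls. Infected red cells: 0.3% parasitemia, 2.5% hematocrit, 72 h, 37 C.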

Assay [17] is described as follows: qHTS profiling for inhibitors of Plasmodium falciparum (HB3) proliferation (AID 743324).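 Note: 100% = DMSO vehicle wells and 0% = artemisinin-treated control wells.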 The settings on record: Plasmodium falciparum HB3 blood-stage proliferation; at 28.7 µM (top of the series). The gist of the method:
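P. falciparum HB3 grown in erythrocytes (0.3% parasitemia, 2.5% hematocrit final) with compound for 72 h at 37 C, 5% CO2. Parasite DNA detected by SYBR Green after saponin/triton lysis overnight; normalized to 0.29 uM artemisinin and DMSO.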

The nature of assay [18]: NCATS anti-infectives library activity on HEK293 viability as a counter-qHTS vs the C. elegans viability qHTS (AID 1745854).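 Note: HEK293 cells exposed to compounds for 24 hr before the viability read; % is set by controls: 0 for no effect and ±100 for the full control effect.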 The settings on record: HEK293 viability counter-screen; series mostly up to 41.8 µM. The gist of the method: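 Cytotoxicity in human HEK293 cells is measured by ATP-dependent CellTiter-Glo luminescence following a 24 hr incubation with titrated library compounds at 37C. Top final concentration is 41.7 uM.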

Assay [19] can be described thus: NCATS anti-infectives library activity on the primary C. elegans qHTS viability assay (AID 1745855; calls by dose curve). The settings on record: C. elegans worm area imaging, day 7; series mostly up to 41.8 µM. The gist of the method: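 Viability is taken from GFP fluorescence of PE254-GFP-FLuc C. elegans imaged by laser cytometry over 7 days. Ten L1 worms per well grow at 21 °C on TOP10 E. coli capsules with titrated compound; levamisole marks toxicity.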

Assay [20] deals with Lysosomal alpha-glucosidase (Homo sapiens) (UniProt P10253). The assay can be described thus: Confirmation of Inhibitors and Activators of Purified Human alpha-Glucosidase (AID 2115; active = well fitted curve in either direction with a large enough effect). The settings on record: purified human GAA enzyme activity; series mostly up to 76.2 µM. The gist of the method: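 Purified human enzyme (4 nM) with 4-methylumbelliferyl-alpha-D-glucopyranoside (400 uM), compounds up to 77 uM, in citrate/phosphate buffer pH 5.0 with 0.005% Tween-20. After 20 min at RT, stopped at pH 10; fluorescence ex 365/em 440 nm; AC50 from Hill fits.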

Sequence of Retinoic acid receptor RXR-alpha (Homo sapiens) (P19793 whole entry, looked up): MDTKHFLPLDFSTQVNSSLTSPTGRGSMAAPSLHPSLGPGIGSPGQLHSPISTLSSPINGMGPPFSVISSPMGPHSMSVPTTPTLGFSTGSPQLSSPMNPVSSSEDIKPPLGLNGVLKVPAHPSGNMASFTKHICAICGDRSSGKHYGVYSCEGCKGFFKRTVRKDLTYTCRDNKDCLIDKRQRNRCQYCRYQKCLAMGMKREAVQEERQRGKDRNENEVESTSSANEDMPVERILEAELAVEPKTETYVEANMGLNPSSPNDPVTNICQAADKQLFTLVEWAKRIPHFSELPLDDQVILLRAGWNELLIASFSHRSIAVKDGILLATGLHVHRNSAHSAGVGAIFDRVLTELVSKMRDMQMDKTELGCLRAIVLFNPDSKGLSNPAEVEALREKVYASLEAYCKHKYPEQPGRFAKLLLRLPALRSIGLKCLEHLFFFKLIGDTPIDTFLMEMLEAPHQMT
Sequence of Peroxisome proliferator-activated receptor gamma (Homo sapiens) (P37231 whole entry, looked up): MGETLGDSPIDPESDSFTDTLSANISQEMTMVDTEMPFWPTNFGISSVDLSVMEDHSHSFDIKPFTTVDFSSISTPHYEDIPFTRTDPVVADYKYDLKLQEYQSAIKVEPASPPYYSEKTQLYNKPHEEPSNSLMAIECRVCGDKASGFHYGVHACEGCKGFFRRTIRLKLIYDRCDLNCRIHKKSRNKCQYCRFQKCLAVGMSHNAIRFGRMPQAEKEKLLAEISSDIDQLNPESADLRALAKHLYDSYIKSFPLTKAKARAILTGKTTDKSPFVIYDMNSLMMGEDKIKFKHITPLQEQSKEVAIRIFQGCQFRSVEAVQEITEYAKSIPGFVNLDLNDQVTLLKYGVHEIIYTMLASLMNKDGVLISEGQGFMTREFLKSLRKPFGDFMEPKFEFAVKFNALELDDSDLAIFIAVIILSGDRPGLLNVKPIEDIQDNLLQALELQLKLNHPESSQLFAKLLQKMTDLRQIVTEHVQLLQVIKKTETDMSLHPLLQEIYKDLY
Sequence of Glucocorticoid receptor (Homo sapiens) (P04150 whole entry, looked up): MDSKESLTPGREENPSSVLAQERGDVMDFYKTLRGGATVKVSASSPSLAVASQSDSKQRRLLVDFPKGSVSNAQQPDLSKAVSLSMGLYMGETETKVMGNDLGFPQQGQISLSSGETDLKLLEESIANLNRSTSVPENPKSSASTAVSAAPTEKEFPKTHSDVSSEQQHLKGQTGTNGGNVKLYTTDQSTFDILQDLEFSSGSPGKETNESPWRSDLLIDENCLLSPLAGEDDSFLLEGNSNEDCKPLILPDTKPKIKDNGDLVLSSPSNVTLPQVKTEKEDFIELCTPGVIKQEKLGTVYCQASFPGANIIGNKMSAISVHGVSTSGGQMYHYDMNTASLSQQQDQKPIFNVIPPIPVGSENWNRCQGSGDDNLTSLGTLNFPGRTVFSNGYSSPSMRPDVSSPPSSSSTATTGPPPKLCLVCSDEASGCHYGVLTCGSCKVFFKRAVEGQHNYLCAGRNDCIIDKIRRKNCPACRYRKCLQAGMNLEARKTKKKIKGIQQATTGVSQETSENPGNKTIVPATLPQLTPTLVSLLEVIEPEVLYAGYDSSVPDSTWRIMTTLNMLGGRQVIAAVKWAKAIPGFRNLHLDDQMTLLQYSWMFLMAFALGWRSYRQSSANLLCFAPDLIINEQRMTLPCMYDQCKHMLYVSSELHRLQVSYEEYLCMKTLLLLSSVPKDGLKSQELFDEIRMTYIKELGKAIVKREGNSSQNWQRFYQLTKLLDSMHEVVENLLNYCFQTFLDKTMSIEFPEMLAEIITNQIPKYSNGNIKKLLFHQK
Sequence of Bile acid receptor (Homo sapiens) (Q96RI1 whole entry, looked up): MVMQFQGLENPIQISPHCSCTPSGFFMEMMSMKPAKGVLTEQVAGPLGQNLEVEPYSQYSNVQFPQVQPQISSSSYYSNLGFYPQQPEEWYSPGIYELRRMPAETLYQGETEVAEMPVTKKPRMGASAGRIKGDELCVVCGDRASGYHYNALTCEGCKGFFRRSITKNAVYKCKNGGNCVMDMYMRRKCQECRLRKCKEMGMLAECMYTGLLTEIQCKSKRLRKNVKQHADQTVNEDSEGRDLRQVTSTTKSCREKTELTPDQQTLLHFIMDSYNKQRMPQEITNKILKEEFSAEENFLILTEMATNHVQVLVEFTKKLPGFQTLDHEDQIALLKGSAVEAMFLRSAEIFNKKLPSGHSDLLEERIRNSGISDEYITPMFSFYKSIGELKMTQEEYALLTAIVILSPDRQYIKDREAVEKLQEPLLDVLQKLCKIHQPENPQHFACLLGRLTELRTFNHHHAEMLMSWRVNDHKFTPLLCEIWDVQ

With `CC(C)(c1ccc(OCC2CO2)cc1)c1ccc(OCC2CO2)cc1` (stereo not given), the molecule was classed as inactive in [1], in assay [2], in [3], in assay [4] and in assay [5]. For the same molecule, the Potency result in [6] is “inactive”.
For the molecule `Cc1ccc2cc3c(ccc4ccccc43)c3c2c1CC3`, in [7], the activation was 2.18% (inactive). In addition, the Potency result in assay [8] and in [9] was “inactive” each time. Also, the max response in assay [10] is 0.698%; in [12], 24.7%; in assay [13], -30.8% (inactive). Moreover, the call in assay [11] was inactive. Moreover, the Potency in [14] was 2170 nM (active).
Molecule `CCCCC[C@H]1C(=O)O[C@H](C)[C@H](NC(=O)c2cccc(NC=O)c2O)C(=O)O[C@@H](C)[C@@H]1OC(=O)CC(C)C` gave a remaining parasite growth % (stronger effect = lower value) in [15] of 20.4%. Besides, the activity, percent of control in assay [16] was determined as 8.53%. The molecule further gave a remaining proliferation (% of control), lower = more inhibition in [17] of 6.18%.
In the case of `O=NN1CCCC1c1cccnc1` (stereo not given), the Potency entry in assay [18] and in [19] was “inactive” each time.
Regarding `O[C@H]1[C@H](O)[C@@H](O)CN2CC[C@H](O)[C@H]12`, the outcome in [20] was inactive.
